Measured values published in PubChem BioAssay AID1159580 (chemical genetic matrix, 2015).
Screen size: about 5,500 compounds; about 2,000 (36%) were called active. Roughly 18% stayed inconclusive and do not appear here. Cut-off read from the data, not from the text of the source: active = normalized growth mostly below about 0.91 (no sharp cut-off); inconclusive = no clear call, values can overlap the other calls; inactive = mostly above about 0.92. The list shows a part of the results.

Experiment: chemical genetic growth profiling, strain panel (AID 1159580);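 note: tested at 20 µM; growth read once vehicle control cultures reached saturation at 30 °C; 1 = growth at the plate median or of vehicle wells; lower values mean less growth of the strain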
Settings: growth OD

Measured: normalized growth

CCN(CC)C(C)CN1c2ccccc2Sc2ccccc21 (configuration not stated)
inactive: S. cerevisiae deletion strains, locus YJR075W, strain HOC1, active compounds read low 0.937 | S. cerevisiae deletion strains, locus YKL009W, strain mrt4, active compounds read low 0.888 | S. cerevisiae deletion strains, locus YKL068W, active compounds read low 0.965 | S. cerevisiae deletion strains, locus YKL085W, strain MDH1 (second series), active compounds read low 0.972 | S. cerevisiae deletion strains, locus YKL085W, strain MDH1, active compounds read low 0.972 | S. cerevisiae deletion strains, locus YKL160W, strain elf1, active compounds read low 0.907 | S. cerevisiae deletion strains, locus YKL190W, strain CNB1, active compounds read low 0.985 | S. cerevisiae deletion strains, locus YKR001C, strain vps1, active compounds read low 1.02 | S. cerevisiae deletion strains, locus YKR026C, strain gcn3, active compounds read low 1.01 | S. cerevisiae deletion strains, locus YKR091W, strain srl3, active compounds read low 0.986 | S. cerevisiae deletion strains, locus YLL001W, strain dnm1, active compounds read low 0.911 | S. cerevisiae deletion strains, locus YLL026W, active compounds read low 0.962 | S. cerevisiae deletion strains, locus YLL041C, strain sdh2, active compounds read low 0.981 | S. cerevisiae deletion strains, locus YLR027C, strain aat2, active compounds read low 0.961 | S. cerevisiae deletion strains, locus YLR039C, strain RIC1, active compounds read low 1.1 | S. cerevisiae deletion strains, locus YLR058C, strain SHM2, active compounds read low 0.963 | S. cerevisiae deletion strains, locus YLR102C, strain apc9, active compounds read low 0.965 | S. cerevisiae deletion strains, locus YLR113W, strain HOG1, active compounds read low 1.08 | S. cerevisiae deletion strains, locus YLR221C, strain rsa3, active compounds read low 0.949 | S. cerevisiae deletion strains, locus YLR258W, strain gsy2, active compounds read low 0.922 | S. cerevisiae deletion strains, locus YLR262C, strain YPT6 (second series), active compounds read low 1.05 | S. cerevisiae deletion strains, locus YLR262C, strain YPT6, active compounds read low 1.17 | S. cerevisiae deletion strains, locus YLR268W, strain sec22, active compounds read low 0.924 | S. cerevisiae deletion strains, locus YLR330W, strain CHS5, active compounds read low 0.975 | S. cerevisiae deletion strains, locus YLR342W, strain FKS1 (second series), active compounds read low 0.895 | S. cerevisiae deletion strains, locus YLR357W, strain rsc2, active compounds read low 1.01 | S. cerevisiae deletion strains, locus YLR370C, strain arc18, active compounds read low 0.952 | S. cerevisiae deletion strains, locus YLR371W, strain rom2, active compounds read low 0.955 | S. cerevisiae deletion strains, locus YLR384C, strain iki3, active compounds read low 1 | S. cerevisiae deletion strains, locus YLR418C, strain cdc73, active compounds read low 0.844 | S. cerevisiae deletion strains, locus YML016C, strain PPZ1, active compounds read low 0.985 | S. cerevisiae deletion strains, locus YML032C, strain rad52, active compounds read low 0.951 | S. cerevisiae deletion strains, locus YML120C, strain ndi1, active compounds read low 1 | S. cerevisiae deletion strains, locus YML124C, strain tub3, active compounds read low 0.964 | S. cerevisiae deletion strains, locus YMR058W, strain fet3, active compounds read low 0.933 | S. cerevisiae deletion strains, locus YMR078C, strain ctf18, active compounds read low 0.959 | S. cerevisiae deletion strains, locus YMR125W, strain sto1, active compounds read low 1 | S. cerevisiae deletion strains, locus YMR129W, active compounds read low 0.995 | S. cerevisiae deletion strains, locus YMR205C, strain PFK2, active compounds read low 0.912 | S. cerevisiae deletion strains, locus YMR223W, strain ubp8, active compounds read low 0.944 | S. cerevisiae deletion strains, locus YMR231W, strain pep5, active compounds read low 1.01 | S. cerevisiae deletion strains, locus YMR263W, strain SAP30, active compounds read low 0.952 | S. cerevisiae deletion strains, locus YMR307W, strain GAS1, active compounds read low 0.902 | S. cerevisiae deletion strains, locus YNL067W, strain RPL9B, active compounds read low 0.91 | S. cerevisiae deletion strains, locus YNL071W, strain lat1, active compounds read low 0.99 | S. cerevisiae deletion strains, locus YNL128W, strain TEP1, active compounds read low 0.987 | S. cerevisiae deletion strains, locus YNL153C, strain GIM3, active compounds read low 0.963 | S. cerevisiae deletion strains, locus YNL183C, strain NPR1, active compounds read low 0.961 | S. cerevisiae deletion strains, locus YNL233W, strain BNI4, active compounds read low 0.948 | S. cerevisiae deletion strains, locus YNL248C, strain rpa49, active compounds read low 0.954 | S. cerevisiae deletion strains, locus YNL250W, strain rad50, active compounds read low 0.98 | S. cerevisiae deletion strains, locus YNL271C, strain bni1, active compounds read low 0.971 | S. cerevisiae deletion strains, locus YNL298W, strain CLA4, active compounds read low 0.959 | S. cerevisiae deletion strains, locus YNL322C, strain KRE1 (second series), active compounds read low 0.96 | S. cerevisiae deletion strains, locus YNL322C, strain KRE1, active compounds read low 0.986 | S. cerevisiae deletion strains, locus YNR049C, strain mso1, active compounds read low 0.985 | S. cerevisiae deletion strains, locus YNR052C, strain pop2, active compounds read low 0.967 | S. cerevisiae deletion strains, locus YOL012C, strain htz1 1 | S. cerevisiae deletion strains, locus YOL147C, strain pex11, active compounds read low 0.961 | S. cerevisiae deletion strains, locus YOR001W, strain rrp6, active compounds read low 0.97 | S. cerevisiae deletion strains, locus YOR061W, strain CKA2, active compounds read low 0.988 | S. cerevisiae deletion strains, locus YOR069W, strain VPS5, active compounds read low 0.985 | S. cerevisiae deletion strains, locus YOR070C, strain gyp1, active compounds read low 0.933 | S. cerevisiae deletion strains, locus YOR080W, strain dia2, active compounds read low 1 | S. cerevisiae deletion strains, locus YOR136W, strain idh2, active compounds read low 0.965 | S. cerevisiae deletion strains, locus YOR144C, strain elg1, active compounds read low 0.955 | S. cerevisiae deletion strains, locus YOR184W, strain ser1, active compounds read low 0.94 | S. cerevisiae deletion strains, locus YOR231W, strain MKK1, active compounds read low 1.04 | S. cerevisiae deletion strains, locus YOR265W, strain rbl2, active compounds read low 0.986 | S. cerevisiae deletion strains, locus YOR290C, strain snf2, active compounds read low 0.89 | S. cerevisiae deletion strains, locus YOR316C, strain cot1, active compounds read low 0.942 | S. cerevisiae deletion strains, locus YPL055C, strain LGE1, active compounds read low 0.89 | S. cerevisiae deletion strains, locus YPL106C, strain sse1, active compounds read low 0.927 | S. cerevisiae deletion strains, locus YPL240C, strain hsp82, active compounds read low 0.977 | S. cerevisiae deletion strains, locus YPL241C, strain CIN2, active compounds read low 0.996 | S. cerevisiae deletion strains, locus YPL256C, strain CLN2, active compounds read low 1.05 | S. cerevisiae deletion strains, locus YPR119W, strain clb2, active compounds read low 0.954 | S. cerevisiae deletion strains, locus YPR141C, strain kar3, active compounds read low 0.957 | S. cerevisiae deletion strains, locus YPR163C, strain tif3, active compounds read low 0.949 | S. cerevisiae deletion strains, locus YPR167C, strain met16, active compounds read low 0.936 | S. cerevisiae deletion strains, strain wtn01, active compounds read low 0.957 | S. cerevisiae strains, strain wild type, active compounds read low 1
active: S. cerevisiae deletion strains, locus YLR320W, strain mms22, active compounds read low 0.875 | S. cerevisiae deletion strains, locus YLR342W, strain FKS1, active compounds read low 0.879 | S. cerevisiae deletion strains, locus YNL209W, strain ssb2, active compounds read low 0.891 | S. cerevisiae deletion strains, locus YNL307C, strain MCK1, active compounds read low 0.89 | S. cerevisiae deletion strains, locus YOL006C, strain TOP1, active compounds read low 0.458 | S. cerevisiae deletion strains, locus YOR083W, strain WHI5, active compounds read low 0.841 | S. cerevisiae deletion strains, locus YOR106W, strain vam3, active compounds read low 0.803 | S. cerevisiae deletion strains, locus YOR270C, strain vph1, active compounds read low 0.67 | S. cerevisiae deletion strains, locus YPL051W, strain arl3, active compounds read low 0.831 | S. cerevisiae deletion strains, locus YPL078C, strain atp4, active compounds read low 0.87
